# Source: PubChem (NMMLSC)
# GSH bead fluor: compound fluorescence on glutathione beads, profiling panel, artefact control, biophysical, 488/530 nm, flow cytometry; GSH beads flow cytometry, compound fluorescence 488/530 nm; stronger effect = higher value; fluorescence (KMESF) at 10 µM; 0.25% of 190,000 active; AID 1776, 2009; in the data active means fluorescence above about 89;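 further: glutathione beads carrying GST-tagged Bcl family fusion proteins plus one bare bead set; values are compound well signal with DMSO vehicle wells as background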
# RGS16-Gao: modulators of RGS16 binding to Galphao, primary screen, biochemical, human proteins, multiplexed bead flow cytometry. 0.38% of 220,000 active. bead-based flow cytometry RGS16-Galphao binding, fluorescence; actives lie on both sides. AID 1441, 2008. Regulator of G-protein signaling 16 (Homo sapiens) + Guanine nucleotide-binding protein …. binding response (% of control), % at 10 µM;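 further: Galphao activated by GDP with aluminum fluoride before binding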
# Target sequence (O15492 whole entry, looked up): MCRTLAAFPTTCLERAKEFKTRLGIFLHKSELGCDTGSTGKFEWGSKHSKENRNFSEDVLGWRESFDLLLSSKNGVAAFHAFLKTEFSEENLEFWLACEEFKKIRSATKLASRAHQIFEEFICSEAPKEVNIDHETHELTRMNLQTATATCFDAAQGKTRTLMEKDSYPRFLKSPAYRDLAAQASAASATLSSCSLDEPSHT
# Target sequence (P09471 whole entry, looked up): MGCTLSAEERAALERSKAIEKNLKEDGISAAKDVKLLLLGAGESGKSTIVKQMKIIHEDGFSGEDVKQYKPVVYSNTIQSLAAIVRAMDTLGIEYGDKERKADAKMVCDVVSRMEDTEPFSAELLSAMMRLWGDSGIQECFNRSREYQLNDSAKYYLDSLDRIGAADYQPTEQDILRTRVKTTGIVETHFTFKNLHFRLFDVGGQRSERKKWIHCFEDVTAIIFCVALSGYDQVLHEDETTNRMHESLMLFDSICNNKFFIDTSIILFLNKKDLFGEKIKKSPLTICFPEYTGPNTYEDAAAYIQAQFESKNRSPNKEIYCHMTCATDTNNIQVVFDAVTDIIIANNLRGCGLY
# RGS8-Gao: RGS8-Galphao binding modulators, primary screen, biochemical, multiplexed bead flow cytometry. Guanine nucleotide-binding protein G(o) subunit alpha (Homo sapiens), P09471. actives lie on both sides. response (percent of control binding), % at 10 µM. 0.34% of 220,000 active. AID 1423, 2008; in the data active means response below about 60% or above about 140%; inactive means in between;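 further: Galphao activated as the GDP aluminium fluoride complex binding bead-coupled RGS8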
# Target sequence (P09471 whole entry, looked up): as above
# Avidin bead fluor: green autofluorescence of compounds with avidin beads – biophysical, 488/530 nm, flow cytometry, artefact control, profiling panel | compound fluorescence 488/530 nm; stronger effect = higher value | fluorescence (KMESF) at 10 µM | 0.38% of 220,000 active; in the data active means fluorescence above about 47
# RGS7-Gao: RGS7-Galphao binding modulators, primary screen, biochemical, multiplexed bead flow cytometry; Guanine nucleotide-binding protein G(o) subunit alpha (Homo sapiens), P09471; actives lie on both sides; 0.35% of 220,000 active; binding response (% of control), % at 10 µM; in the data active means binding response below about 49% or above about 150%; inconclusive means no clear call, values can overlap the other calls; inactive means in between;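 further: fluorescent Galphao held in activated GDP-AlF4 state binding bead-coupled RGS7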
# RGS4-Gao reg: modulators of RGS4 binding to Galphao, primary screen, biochemical, multiplexed bead flow cytometry | Guanine nucleotide-binding protein G(o) subunit alpha (Homo sapiens), P09471 | actives lie on both sides | binding response (% of control), % at 10 µM | 0.33% of 220,000 active | AID 1415, 2008; in the data active means binding response below about 49% or above about 150%; inactive means in between;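 further: fluorescent Galphao activated with aluminum fluoride binding bead-coupled RGS4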
# RGS4-Gao HTS: modulators of RGS–Galpha-o binding, primary screen, biochemical, multiplexed beads, flow cytometry, RGS4/7/8/16/19; multiplexed bead flow cytometry; RGS4–Galpha-o binding response, % at 10 µM; 99% of 1,600 active; shares compounds with RGS16-Gao;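 further: fluorescently labeled Galpha-o bound to GDP with aluminium fluoride binding biotinylated RGS beads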
# Avidin counter: disruption of biotin probe capture by avidin, counter-screen for RGS protein interaction modulators, biochemical, flow cytometry, bead-based. inhibition, % at 10 µM. streptavidin beads, fluorescein-biotin binding. AID 1783, 2009. 1,700 tested, under 10 active. shares compounds with RGS16-Gao;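 active means inhibition above 50%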;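 further: median green fluorescence of gated singlet beads compared with DMSO control wells; 0% = DMSO wells and 100% = complete loss of bead fluorescence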
# RGS8-Gao single: RGS8-Galphao binding modulators, confirmation, biochemical, multiplexed bead flow cytometry, single concentration | bead-based flow cytometry RGS8-Galphao binding, fluorescence; actives lie on both sides | AID 1836, 2009 | 3% of 1,700 active | binding response (% of control), % at 10 µM | shares compounds with RGS16-Gao; in the data active means binding response below about 72% or above about 130%; inactive means in between;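 further: Galphao activated as GDP AlF4 complex before binding bead RGS8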
# RGS7-Gao confirm: RGS7-Galphao binding modulators, confirmation, biochemical, multiplexed bead flow cytometry, single concentration | bead-based flow cytometry RGS7-Galphao binding; actives lie on both sides | 7.8% of 1,700 active | response (percent of control binding), % at 10 µM | shares compounds with RGS16-Gao | AID 1837, 2009; in the data active means response below about 75% or above about 130%; inactive means in between;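 further: fluorescent Galphao activated with GDP and aluminum fluoride binding bead-coupled RGS7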
# RGS16-Gao single: modulators of RGS16-Galphao protein binding, confirmation, biochemical, single concentration, multiplexed bead flow cytometry; 4% of 1,700 active; shares compounds with RGS16-Gao; AID 1838, 2009; response (% of control binding), % at 10 µM; bead-based flow cytometry; actives lie on both sides; in the data active means response below about 74% or above about 130%; inactive means in between;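 further: Galphao activated as the GDP aluminium fluoride complex binding bead-coupled RGS16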
# RGS4-Gao confirm: modulators of RGS4-Galphao protein binding, confirmation, biochemical, single concentration, multiplexed bead flow cytometry | shares compounds with RGS16-Gao | binding response (% of control), % at 10 µM | AID 1840, 2009 | 4% of 1,700 active | actives lie on both sides; in the data active means binding response below about 74% or above about 130%; inactive means in between
# RGS19-Gao single: regulators of RGS19-Galphao binding, confirmation, biochemical, single point, multiplexed bead flow cytometry; shares compounds with RGS16-Gao; bead-based flow cytometry RGS19-Galphao binding; actives lie on both sides; response (percent of control binding), % at 10 µM; 5% of 1,700 active; AID 1841, 2009; in the data active means response below about 50% or above about 160%; inactive means in between;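 further: 100% = no compound control and 0% = blank background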
# The depositor's hits bear a star; i = inactive; u = inconclusive; x = not tested or not shown; [ ] = another dose, or the depositor's remark. Only some compounds are listed: those with a hit (about 1.2% of all), similar ones and a draw of the others. Unless noted, how the calls were made is not given here.
SMILES,GSH bead fluor,RGS16-Gao,RGS8-Gao,Avidin bead fluor,RGS7-Gao,RGS4-Gao reg,Avidin counter,RGS8-Gao single,RGS7-Gao confirm,RGS16-Gao single,RGS4-Gao confirm,RGS19-Gao single,others
Fc1ccc(-c2csc(N3CCOCC3)n2)cc1,x,101.2,102.2,8,u,105.8,x,x,x,x,x,x,
Cc1c(Br)c(=O)oc2c(Br)c(O)c(O)cc12,6,16.4*,41.7*,1,53.2,51.6,-0.6,92.7,92.5,91.8,90.5,87.3,RGS4-Gao HTS=51.6*
Cc1nn(-c2ccccc2)c(C)c1/C=N\N1CCN(c2ccc(Cl)cc2)CC1,17,x,x,x,x,x,0.3,99.1,100.9,102.4,102.3,91.0,
CCOC(CCc1c(C)nc(NC(C)=O)[nH]c1=O)OCC,x,103.3,98.1,6,u,102.3,x,x,x,x,x,x,
COC(=O)c1cc(C)sc1NC(=O)c1cccnc1,46,x,x,x,x,x,2.5,99.6,101.3,98.9,100.3,99.2,
CC(C)CCN1CCC(N)=NC1=O,35,191.1*[activator],109.7,26,216.7*[activator],233.7*[activator],-1.5,114.9,103.9,115.7,106.7,85.7,
CCC(CC)C(=O)NCCc1ccc(OC)c(OC)c1,10,102.8,100.8,35,101.1,102.1,x,x,x,x,x,x,
CCOc1ccc2[nH]c(=S)[nH]c2c1,27,103.0,101.0,15,104.8,101.0,x,x,x,x,x,x,
O=C(NCC1CC1)NC(=O)c1c(F)cccc1Cl,x,9.3*,42.2*,0,u,5.7*,0.4,101.6,98.9,102.7,103.8,104.5,
COc1ccccc1NC(=O)Cn1cnc2c(nnn2-c2ccc(C)cc2)c1=O,10,98.3,98.5,33,154.1*[activator],104.3,-0.3,99.9,104.1,99.0,99.7,95.6,RGS4-Gao HTS=104.3*
CC1=C(C(=O)OC(C)C)C(c2cccc(F)c2)N2C(=O)C(C)SC2=N1 (stereo not drawn),20,x,x,x,x,x,0.4,101.2,98.4,98.9,99.8,89.7,
COCC(=O)Nc1ccc(OC)c(Cl)c1,19,98.2,52.2*,3,53.3,98.4,-0.9,100.8,98.2,100.2,100.7,97.3,RGS4-Gao HTS=98.4*
COc1ccc(C(=O)/C=C/c2ccc(OC(=O)c3cc(OC)c(OC)c(OC)c3)cc2)cc1,10,697.1,159.0*[activator],18,129.5,119.5,0.5,103.0,101.0,101.7,100.5,91.7,RGS4-Gao HTS=119.5*
Cc1ccc(OCC(=O)N/N=C\c2ccncc2)c(C)c1,10,177.1*[activator],110.9,7,105.2,105.8,x,x,x,x,x,x,RGS4-Gao HTS=105.8*
COc1ccc(CNC(=O)C2CSC(c3ccc(OC)cc3)N2C(C)=O)cc1 (stereo not drawn),28,81.7,70.0,123*,216.6*[activator],105.7,-1.5,102.9,103.6,103.1,102.5,106.4,RGS4-Gao HTS=105.7*
O=C(COc1ccc(/C=N/NC(=O)c2cc3ccccc3o2)cc1Cl)Nc1ccccc1,116*,i,225.1*[activator],49*,218.2*[activator],373.0*[activator],0.3,100.5,95.9,99.6,90.7,165.5*[activator],
Nc1c(Cl)cc(Cl)cc1C(=O)OCC(=O)N1CCCC1,43,4.0*,13.6*,-4,9.7*,11.5*,0.0,107.6,109.3,105.1,106.8,110.5,
O=C(Nc1ccc(Cl)c(-c2nc3ccccc3[nH]2)c1)c1ccc2c(c1)OCO2,9,214.8*[activator],135.7,6,103.2,107.3,0.2,106.2,105.7,107.8,103.5,100.0,RGS4-Gao HTS=107.3*
C=CCN(c1ccccc1OC)S(=O)(=O)c1cccc(C(=O)OCC(=O)c2c[nH]c3ccccc23)c1,9,100.3,100.9,11,99.0,99.7,x,x,x,x,x,x,
CC(=O)OC(C)CS(=O)(=O)c1ccccc1 (stereo not drawn),10,20.6*,28.7*,5,30.3*,34.9*,0.6,106.8,101.5,105.9,101.6,122.3,
Cc1ncsc1CCOC(=O)C1C2CC3CC(C2)CC1C3 (stereo not drawn),9,21.6*,72.5,1,93.7,91.9,1.8,99.9,95.2,94.2,93.3,104.7,RGS4-Gao HTS=91.9*
Cc1ccccc1NC(=O)CN1C(=O)NC2(CCCCC2)C1=O,42,x,x,x,x,x,0.5,95.0,97.9,93.7,93.7,90.0,
O=C(COc1ncnc2sccc12)N1CCN(C(=O)c2ccco2)CC1,5,106.7,104.8,25,102.2,100.2,x,x,x,x,x,x,
CC(C)N(CC#CCC(O)(c1ccccc1)c1ccccc1)C(C)C,7,97.8,101.8,2,97.9,101.0,x,x,x,x,x,x,
CCOC(=O)/C=C/C(=O)OCC(=O)Nc1ccc([N+](=O)[O-])cc1,x,98.6,98.5,x,u,94.1,x,x,x,x,x,x,
